Measured values: PubChem BioAssay (EPA / NIEHS)
Where “and” joins values, the source holds several entries; their conditions need not be identical. Identical values can stand only once. Results filed as inconclusive are left out. Where a structure was tested more than once in an assay, its records may differ in their call. Calls of active or inactive are those of the source. The calls were made as follows: active = hit-call score of the fitted dose curve at least 0.9, where 1 is the maximum; inconclusive = response in the unintended direction; inactive = score below 0.9.

Tests used:
[1] = TOX21_p53_BLA_p2_viability: Viability Assessment in the Tox21 HCT-116 p53 Agonism Beta-lactamase Assay, Phase 2 (AID 2283591);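 also: actives lower the ATP signal meaning cytotoxicity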
In short: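 HCT116 p53-bla cells, 4000/well, dosed after 5 h plating (217-fold dilution of DMSO stocks) and incubated 16 h at 37C. Viability taken as cellular ATP by CellTiter-Glo luminescence after 30 min RT; signal loss marks cytotoxicity.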

[2] = target: Cellular tumor antigen p53 (Homo sapiens) (UniProt P04637); test: TOX21_p53_BLA_p2_ratio: Tox21 HCT-116 p53 Agonism Beta-lactamase Assay, Ratio, Phase 2 (AID 2283592)
In short: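 Plated HCT116 p53-bla cells (4000/well) received compound after 5 h, then 16 h at 37C/5% CO2. CCF4-AM added, 2 h RT. Ratio of 460 to 530 nm emission taken as the p53 reporter signal.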

[3] = target: Estrogen receptor (Homo sapiens) (UniProt P03372); test: NVS_NR_hER: NovaScreen (NVS) Nuclear Receptor Binding Assay for human Estrogen Receptor (ER) (AID 2283348)
In short: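 MCF7-derived receptor extract, radiolabelled ligand, competitive displacement. Read: scintillation counts at 18 h. DMSO = negative control/baseline. Primary 25 uM duplicate; follow-up concentration–response.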

[4] = target: bovine Estrogen Receptor (ER), ESR1 (gene 407238) (UniProt P49884); test: NVS_NR_bER: NovaScreen (NVS) Nuclear Receptor Binding Assay for bovine Estrogen Receptor (ER) (AID 2283345);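 also: actives lower the bound radioligand count which means they displace the ER ligand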
In short: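 Scintillation counting of displaced radioligand gave the readout; bovine uterine membrane extract supplied the receptor. Measured 18 h post-dose, normalized to DMSO baseline. Single 25 uM duplicate screen preceded concentration-response follow-up.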

[5] = TOX21_p53_BLA_p4_viability: Viability Assessment in the Tox21 HCT-116 p53 Agonism Beta-lactamase Assay, Phase 4 (AID 2283597);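 also: hits lower the luminescence signal meaning cytotoxicity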
In short: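 Readout: ATP luminescence (CellTiter-Glo), measured 30 min after reagent addition at RT. The reagent followed a 2 h CCF4-AM incubation, and the cells had been exposed to compound for 16 h at 37C.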

[6] = target: Cellular tumor antigen p53 (Homo sapiens) (UniProt P04637); test: TOX21_p53_BLA_p5_ratio: Tox21 HCT-116 p53 Agonism Beta-lactamase Assay, Ratio, Phase 5 (AID 2283599)
In short: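 HCT-116 p53-bla cells (4000/well) plated 5 h, dosed with compound (217-fold DMSO dilution) for 16 h at 37 C; CCF4-AM substrate 2 h at room temperature. Activity is the 460/530 nm emission ratio (405 nm excitation), fitted in gain-of-signal direction versus DMSO.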

[7] = TOX21_p53_BLA_p3_viability: Viability Assessment in the Tox21 HCT-116 p53 Agonism Beta-lactamase Assay, Phase 3 (AID 2283593);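 also: cells exposed to compound for 16 h before reading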
In short: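 HCT116 cells, 4000/well, dosed 5 h after plating by pin transfer (217-fold dilution from DMSO stock) and incubated 16 h at 37C, 5% CO2. Viability read as ATP luminescence with CellTiter-Glo after 30 min at room temperature.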

[8] = target: Cellular tumor antigen p53 (Homo sapiens) (UniProt P04637); test: TOX21_p53_BLA_p3_ratio: Tox21 HCT-116 p53 Agonism Beta-lactamase Assay, Ratio, Phase 3 (AID 2283596)
In short: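 Cells were seeded at 4000/well, rested 5 h at 37C, then dosed with DMSO compound solutions (217-fold dilution) for 16 h. CCF4-AM substrate was loaded for 2 h at room temperature, and the 460/530 nm emission ratio was fitted for gain of signal versus DMSO.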

[9] = TOX21_p53_BLA_p5_viability: Viability Assessment in the Tox21 HCT-116 p53 Agonism Beta-lactamase Assay, Phase 5 (AID 2283600)
In short: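 Workflow: seed 4000 cells per well, wait 5 h, add compounds (DMSO, 217-fold dilution), incubate 16 h, load CCF4-AM 2 h, add CellTiter-Glo, read luminescence after 30 min.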

[10] = target: Cellular tumor antigen p53 (Homo sapiens) (UniProt P04637); test: TOX21_p53_BLA_p4_ratio: Tox21 HCT-116 p53 Agonism Beta-lactamase Assay, Ratio, Phase 4 (AID 2283601)
In short: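 HCT-116 p53 beta-lactamase reporter cells (4000/well) preincubated 5 h, then compound (217-fold dilution of DMSO stock) for 16 h at 37C. CCF4-AM substrate added 2 h at room temperature; 460/530 nm emission ratio fitted upward versus DMSO.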

[11] = target: Thyroid hormone receptor alpha (Rattus norvegicus) + Thyroid hormone receptor beta (Rattus norvegicus) (UniProt P18113+P63059); test: TOX21_TR_LUC_GH3_Antagonist_Followup: Tox21 GH3 Thyroid Hormone Receptor Antagonism Luciferase Follow-Up Assay (AID 2283942)
In short: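 Luminescence read-out (ONE-Glo, 30 min at room temperature) in GH3 reporter cells challenged with 1.0 nM T3 final. Compounds ran at 92 uM to 5nM over 15 concentrations for 24 h; DMSO served as negative control and baseline.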

[12] = target: THRA (gene 7067) (UniProt P10827); test: TOX21_TRA_COA_Antagonist_Followup_ratio: Tox21 Thyroid Hormone Receptor alpha Antagonism through Coactivator Recruitment Follow-Up Assay, Ratio (AID 2283953)
In short: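 We measured antagonism of T3-type coactivator recruitment using a TR-FRET ratio (emission 520 and 495 nm) between a Tb-labelled anti-GST antibody on TRα LBD (2.5 nM) and SRC-2 peptide (200 nM). Activity was scaled between DMSO and T3 wells.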

[13] = target: THRB (gene 7068) (UniProt P10828); test: TOX21_TRB_BLA_Antagonist_Followup_ratio: Tox21 Thyroid Hormone Receptor beta Antagonism Beta-lactamase (BLA) Follow-Up Assay, Ratio (AID 2283958)
In short: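 Using charcoal-stripped 2% FBS medium, human TRβ-LBD/GAL4 reporter HEK293T cells received test compounds for 18 h. The endpoint is the cleaved-to-uncleaved substrate ratio (460/530 nm).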

[14] = TOX21_TRB_BLA_Antagonist_Followup_viability: Viability Assessment in the Tox21 Thyroid Hormone Receptor beta Antagonism Beta-lactamase (BLA) Follow-Up Assay (AID 2283961)
In short: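 TRβ-bla HEK293T (human TRβ LBD fused to GAL4 DBD), 3,000 cells/well, 2% charcoal-stripped FBS, phenol red-free medium; 18 h compound exposure, 37C; CellTiter-Glo 30 min RT; luminescence, loss-of-signal readout.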

[15] = target: THRB (gene 7068) (UniProt P10828); test: TOX21_TRB_COA_Antagonist_Followup_ratio: Tox21 Thyroid Hormone Receptor beta Antagonism through Coactivator Recruitment Follow-Up Assay, Ratio (AID 2283967)
In short: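 GST-TRb LBD 5.0 nM + 0.10% BSA, compound added; fluorescein-SRC-2 peptide 200 nM, Tb-anti-GST Ab 2 nM. TR-FRET, ex 340 / em 520:495 ratio. Norm: DMSO 0%, T3 100%.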

[16] = target: Retinoic acid receptor RXR-alpha (Homo sapiens) (UniProt P19793); test: TOX21_TR_RXR_BLA_Antagonist_Followup_ratio: Tox21 Thyroid Hormone Receptor beta Retinoid X Receptor alpha (RXRa) Antagonism Beta-lactamase (BLA) Follow-Up Assay, Ratio (AID 2283972)
In short: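 HEK293T RXRa-bla, 2% charcoal-stripped FBS medium, 16 h compound exposure at 37C, qHTS 11 conc x3. CCF4 FRET ratio ch2/ch1 (460:530), DMSO = baseline, loss-of-signal fit.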

Measured: AC50

Chain of Cellular tumor antigen p53 (Homo sapiens) (P04637 whole entry, looked up): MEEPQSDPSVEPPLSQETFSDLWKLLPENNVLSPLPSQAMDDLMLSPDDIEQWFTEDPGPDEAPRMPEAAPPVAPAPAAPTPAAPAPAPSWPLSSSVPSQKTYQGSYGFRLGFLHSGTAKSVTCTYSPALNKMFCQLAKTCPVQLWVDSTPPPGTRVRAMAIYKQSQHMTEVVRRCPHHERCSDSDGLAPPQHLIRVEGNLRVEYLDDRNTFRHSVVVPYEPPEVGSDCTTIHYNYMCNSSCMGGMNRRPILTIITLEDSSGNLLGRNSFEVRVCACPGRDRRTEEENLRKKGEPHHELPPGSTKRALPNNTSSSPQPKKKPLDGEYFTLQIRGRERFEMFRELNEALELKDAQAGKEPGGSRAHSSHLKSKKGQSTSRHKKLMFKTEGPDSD
Chain of THRB (gene 7068) (P10828 whole entry, looked up, the tested form may be a part): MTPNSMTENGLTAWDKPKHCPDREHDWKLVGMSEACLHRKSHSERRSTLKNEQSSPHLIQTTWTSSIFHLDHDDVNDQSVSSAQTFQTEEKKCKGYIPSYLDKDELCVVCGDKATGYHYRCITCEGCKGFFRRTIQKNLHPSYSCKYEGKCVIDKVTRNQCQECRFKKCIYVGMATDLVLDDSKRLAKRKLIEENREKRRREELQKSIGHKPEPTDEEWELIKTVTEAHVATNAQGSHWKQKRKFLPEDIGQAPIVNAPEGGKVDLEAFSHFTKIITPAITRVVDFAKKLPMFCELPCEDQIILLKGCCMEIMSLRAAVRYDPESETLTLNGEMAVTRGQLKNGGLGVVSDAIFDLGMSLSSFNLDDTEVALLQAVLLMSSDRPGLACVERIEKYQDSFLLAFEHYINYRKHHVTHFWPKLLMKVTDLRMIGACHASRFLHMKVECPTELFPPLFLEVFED
Chain of Estrogen receptor (Homo sapiens) (P03372 whole entry, looked up): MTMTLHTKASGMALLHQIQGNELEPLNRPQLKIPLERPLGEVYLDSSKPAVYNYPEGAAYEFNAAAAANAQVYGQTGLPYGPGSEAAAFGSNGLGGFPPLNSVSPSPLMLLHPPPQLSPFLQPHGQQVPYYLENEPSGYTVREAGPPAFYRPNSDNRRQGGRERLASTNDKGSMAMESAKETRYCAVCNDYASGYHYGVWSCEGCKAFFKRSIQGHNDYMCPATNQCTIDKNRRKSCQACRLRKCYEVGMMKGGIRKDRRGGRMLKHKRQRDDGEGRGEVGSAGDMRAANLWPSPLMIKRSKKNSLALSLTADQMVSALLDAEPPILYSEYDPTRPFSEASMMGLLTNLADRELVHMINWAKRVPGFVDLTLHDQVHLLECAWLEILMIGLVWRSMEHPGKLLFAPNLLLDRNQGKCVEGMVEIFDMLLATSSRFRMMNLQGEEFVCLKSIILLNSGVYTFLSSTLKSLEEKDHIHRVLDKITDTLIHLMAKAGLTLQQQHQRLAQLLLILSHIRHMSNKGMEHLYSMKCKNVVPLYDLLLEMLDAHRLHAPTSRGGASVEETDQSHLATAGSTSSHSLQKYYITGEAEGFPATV
Chain of THRA (gene 7067) (P10827 whole entry, looked up, the tested form may be a part): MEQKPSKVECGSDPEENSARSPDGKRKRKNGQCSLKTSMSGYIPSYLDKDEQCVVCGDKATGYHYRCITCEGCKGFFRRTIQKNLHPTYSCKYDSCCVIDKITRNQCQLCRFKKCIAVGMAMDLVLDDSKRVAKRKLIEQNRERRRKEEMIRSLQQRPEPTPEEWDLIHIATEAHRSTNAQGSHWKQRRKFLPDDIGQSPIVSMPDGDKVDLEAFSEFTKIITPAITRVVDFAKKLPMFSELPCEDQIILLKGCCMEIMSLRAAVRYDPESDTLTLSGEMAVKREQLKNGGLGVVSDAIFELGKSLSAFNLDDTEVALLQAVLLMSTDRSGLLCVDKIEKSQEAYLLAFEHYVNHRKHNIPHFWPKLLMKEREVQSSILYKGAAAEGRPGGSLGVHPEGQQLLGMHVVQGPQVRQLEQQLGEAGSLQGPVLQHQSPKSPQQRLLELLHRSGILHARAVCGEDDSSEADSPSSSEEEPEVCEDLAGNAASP
Chain of Retinoic acid receptor RXR-alpha (Homo sapiens) (P19793 whole entry, looked up): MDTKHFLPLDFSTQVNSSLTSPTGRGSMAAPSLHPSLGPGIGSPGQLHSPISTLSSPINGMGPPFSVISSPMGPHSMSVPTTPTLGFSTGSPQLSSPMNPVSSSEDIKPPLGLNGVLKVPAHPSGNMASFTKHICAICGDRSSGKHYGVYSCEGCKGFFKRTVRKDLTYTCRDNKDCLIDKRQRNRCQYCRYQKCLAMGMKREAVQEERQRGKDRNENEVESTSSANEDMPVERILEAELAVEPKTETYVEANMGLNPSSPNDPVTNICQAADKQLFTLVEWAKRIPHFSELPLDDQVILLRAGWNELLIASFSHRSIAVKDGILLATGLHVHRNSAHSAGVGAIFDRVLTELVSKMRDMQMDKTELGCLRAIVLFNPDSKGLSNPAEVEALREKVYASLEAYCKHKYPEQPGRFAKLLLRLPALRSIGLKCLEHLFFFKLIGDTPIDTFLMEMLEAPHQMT
Chain of bovine Estrogen Receptor (ER), ESR1 (gene 407238) (P49884 whole entry, looked up): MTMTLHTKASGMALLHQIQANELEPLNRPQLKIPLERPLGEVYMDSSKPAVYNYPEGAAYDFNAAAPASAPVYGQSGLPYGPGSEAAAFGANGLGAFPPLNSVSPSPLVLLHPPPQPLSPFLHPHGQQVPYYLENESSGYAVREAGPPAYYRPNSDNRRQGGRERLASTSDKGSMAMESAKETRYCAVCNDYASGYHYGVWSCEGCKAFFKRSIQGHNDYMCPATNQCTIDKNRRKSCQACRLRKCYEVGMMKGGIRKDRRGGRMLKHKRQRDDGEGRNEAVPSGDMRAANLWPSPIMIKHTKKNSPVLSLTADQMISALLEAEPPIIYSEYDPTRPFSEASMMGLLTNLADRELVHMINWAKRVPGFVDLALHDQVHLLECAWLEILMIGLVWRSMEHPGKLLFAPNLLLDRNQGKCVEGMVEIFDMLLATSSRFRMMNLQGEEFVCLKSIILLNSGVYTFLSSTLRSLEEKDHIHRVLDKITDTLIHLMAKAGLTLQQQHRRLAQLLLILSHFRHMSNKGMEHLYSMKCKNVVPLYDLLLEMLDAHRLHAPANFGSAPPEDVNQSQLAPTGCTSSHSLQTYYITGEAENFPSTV

O=C(OCCOCCO)c1ccccc1Nc1cccc(C(F)(F)F)c1
inactive: [1] | [2]

SC1CCCC1
inactive: [3]

O=S(=O)(O)c1cc(Cl)c(Cl)cc1Cl
inactive: [4] | [3] | [1] | [5] | [6]

O=[Se](O)O
active: [1] 7.1 µM | [2] 1.79 µM | [7] 13.3 µM | [8] 548 nM | [5] 26 µM | [6] 2.46 µM | [10] 4.23 µM | [11] 4.84 µM | [12] 34.4 µM | [13] 1.64 µM | [14] 2.02 µM | [15] 31.7 µM | [16] 2.26 µM
inactive: [1] | [2] | [7] | [8] | [5] | [6] | [9] | [10]

Cc1c(C(=O)NCCO)[n+](=O)c2ccccc2n1[O-]
inactive: [1] | [2] | [7] | [8] | [5] | [6]

CO[C@H]1C[C@@H]2CC[C@@H](C)[C@@](O)(O2)C(=O)C(=O)N2CCCC[C@H]2C(=O)O[C@H]([C@H](C)C[C@@H]2CC[C@@H](O)[C@H](OC)C2)CC(=O)[C@H](C)/C=C(\C)[C@@H](O)[C@@H](OC)C(=O)[C@H](C)C[C@H](C)\C=C/C=C/C=C/1C
active: [1] 18.1 µM and 20.6 µM | [2] 29.7 µM | [7] 33.3 µM and 22.4 µM | [8] 41 µM and 40.8 µM | [5] 17.5 µM and 17.7 µM | [6] 35.1 µM and 34.8 µM | [9] 23.7 µM and 23.9 µM | [10] 21.7 µM and 20.8 µM | [11] 0.00703 µM
inactive: [2] | [12] | [14] | [15] | [16]

CC1=CC(=C(c2ccc(N)cc2)c2ccc(N)cc2)C=CC1=N
active: [2] 19.9 µM
inactive: [1] | [2] | [7] | [8] | [5] | [6] | [9]

COC1=C(OC)C(=O)C(C/C=C(\C)CC/C=C(\C)CC/C=C(\C)CC/C=C(\C)CC/C=C(\C)CC/C=C(\C)CC/C=C(\C)CC/C=C(\C)CC/C=C(\C)CCC=C(C)C)=C(C)C1=O
active: [8] 42800 nM
inactive: [1] | [2] | [7] | [8] | [5] | [6] | [9] | [10]

CC=CC(=O)CCCC
inactive: [1] | [2] | [7] | [8] | [5]

CCCCCOC(=O)CCCC
inactive: [1] | [2] | [7]

CC(=O)Nc1ccc(C=NNC(N)=S)cc1
inactive: [1] | [2] | [7] | [8] | [5] | [6]
